Screens from PubChem.
Rows were chosen to be rich in hits. Some 19% of all compounds tested hit in one or more screens of this group.
DT40 TDP1 no CPT: qHTS for Inhibitors of human tyrosyl-DNA phosphodiesterase 1 (TDP1): qHTS in cells in absence of CPT; Potency, µM (titrated, usually from 46.2 µM), for the others: top-dose activity change, negative = growth inhibition, usual class: inhibitors; DT40 Tdp1-/- hTDP1 cells, no CPT, ATP luminescence, 48 h; 420,000 tested, 15% active; note: potency is the fitted concentration of half-maximal effect; % is set by controls: 0 for no effect and ±100 for the full control effect; nearly all actives have a fitted effect of over 55% in size
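Readout: luminescence from CellTiter-Glo after 30 min in the dark at RT. Cells: DT40 Tdp1-/- with stable hTDP1, 400/well. Exposure: compounds alone, ≥48 hr, 37 °C.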
TDP1 inh: inhibitors of human tyrosyl-DNA phosphodiesterase TDP1 | recombinant TDP1, AlphaScreen DNA substrate cleavage | 350,000 tested, 0.28% active | Potency, µM (series often up to 130 µM), for inactives: at the highest dose activity change, negative = inhibition, usual class: inhibitors | Q9NUW8; note: potency is the fitted concentration of half-maximal effect; % is set by controls: 0 for no effect and ±100 for the full control effect; nearly all actives have a fitted effect of over 40% in size
Target sequence (Q9NUW8 whole entry, looked up): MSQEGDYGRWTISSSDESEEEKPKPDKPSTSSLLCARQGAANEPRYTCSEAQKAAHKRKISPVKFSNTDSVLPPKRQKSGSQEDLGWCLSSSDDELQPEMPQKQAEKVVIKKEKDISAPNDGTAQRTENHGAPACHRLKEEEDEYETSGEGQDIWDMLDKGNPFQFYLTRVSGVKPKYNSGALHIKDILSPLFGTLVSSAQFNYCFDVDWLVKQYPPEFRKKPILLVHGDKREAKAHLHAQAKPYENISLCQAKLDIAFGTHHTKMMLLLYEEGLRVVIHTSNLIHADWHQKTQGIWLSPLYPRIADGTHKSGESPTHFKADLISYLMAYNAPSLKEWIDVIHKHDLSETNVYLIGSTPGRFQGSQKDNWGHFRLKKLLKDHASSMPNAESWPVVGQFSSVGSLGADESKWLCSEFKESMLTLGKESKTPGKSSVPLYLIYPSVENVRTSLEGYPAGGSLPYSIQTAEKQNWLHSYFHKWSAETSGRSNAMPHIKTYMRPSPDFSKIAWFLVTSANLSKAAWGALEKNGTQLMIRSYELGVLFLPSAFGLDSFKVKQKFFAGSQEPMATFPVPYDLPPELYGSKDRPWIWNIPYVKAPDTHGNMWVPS
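Steps: enzyme plus compound, 15 min RT; add biotin/phosphotyrosine-FITC oligonucleotide (15 nM final), react 5 min; add donor/acceptor beads (10 ug/ml final), 10 min; read AlphaScreen. Tdp1 at 1 nM final.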
TDP1 cell CPT: DT40-hTDP1 cell growth loss with CPT; chicken DT40 Tdp1-/-;hTDP1 cells + 20 nM CPT, ATP luminescence, 48 h; Potency, µM (series often up to 46.2 µM), for inactives: top-dose activity change, negative = growth inhibition, actives largely listed as inhibitors; 420,000 tested, 12% active; AID 686979; note: potency is the fitted concentration of half-maximal effect; % is set by controls: 0 for no effect and ±100 for the full control effect; nearly all actives have a fitted effect of over 55% in size
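Chicken DT40 Tdp1-/- cells stably complemented with human TDP1 were seeded at 400 cells/well in medium containing 20 nM camptothecin, exposed to pin-transferred compounds, and grown at 37 °C for at least 48 hr. Viability was read as ATP luminescence.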
HepG2 tox-1: counter-screen for TGF-b inhibitors: cytotoxicity in HepG2 cells. HepG2 CAGA-GFP viability, ATP luminescence, 18 h. Potency, µM (highest dose often 46.1 µM), inactives show top-dose activity change, negative = cytotoxicity, hits mostly cytotoxic. 410,000 tested, 0.76% active; note: potency is the fitted concentration of half-maximal effect
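HepG2 CAGA-GFP cells (1000/well, DMEM with 1% FBS) received compound, then TGF-beta at 500 pg/mL final, and were incubated 18 hours at 37 degrees C. Viability was read by CellTiter-Glo luminescence. Media-only wells were set as complete cell-killing and DMSO as no toxicity.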
IL-1B inflam inh: inhibitors of inflammasome signaling (IL-1 beta secretion); THP-1 LPS/ATP IL-1B secretion, AlphaLISA, 16 h; stronger effect = lower value; 360,000 tested, 4.7% active; activity change, % at 57.5 µM; in the data active = activity change below about -50%; inconclusive = mostly about -30% to -49%; note: % is set by controls: 0 for no effect and ±100 for the full control effect
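Secreted IL-1B measured by AlphaLISA bead assay after 16 h compound exposure of THP-1 cells; compounds (final up to 57.5 uM) added 1 h before LPS (250 ng/mL) and ATP (1.25 mM) stimulation; lower signal means less secretion.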
TGFb inhibitor: inhibitors of TGF-b signaling. HepG2 CAGA-GFP TGF-b/SMAD3 reporter, GFP fluorescence, 18 h; TGF-beta stimulated, 500 pg/mL final. Potency, µM (top dose mostly 46.1 µM), for inactives: top-dose activity, negative = inhibition, usual class: inhibitors. 410,000 tested, 1.2% active; note: potency is the fitted concentration of half-maximal effect; % is set by controls: 0 for no effect and ±100 for the full control effect; nearly all actives have a fitted effect of over 65% in size
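TGF-beta reporter screen: HEPG2 CAGA-GFP, 1% FBS, 500 pg/mL TGF-beta final, 18 h; per-cell GFP summed per well; curves fitted and categorized by class.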
TGFb confirm: confirmation of TGF-b signaling inhibitors in HepG2 reporter cells | shares compounds with TGFb inhibitor | HepG2 CAGA-GFP TGF-b reporter, GFP fluorescence, 18 h; cells stimulated with TGF-beta, 500 pg/mL | Potency, µM (titrated, usually from 46.1 µM), for inactives: top-dose activity, negative = inhibition, actives largely listed as inhibitors | 1,600 tested, 63% active; note: potency is the fitted concentration of half-maximal effect; % is set by controls: 0 for no effect and ±100 for the full control effect; nearly all actives have a fitted effect of over 65% in size
HepG2 tox-2: counter-screen for TGF-b inhibitors: cytotoxicity in HepG2 cells; shares compounds with TGFb inhibitor; HepG2 CAGA-GFP viability, ATP luminescence, 18 h; cells stimulated with TGF-beta, 500 pg/mL; Potency, µM (highest dose often 46.1 µM), inactives show at the top dose activity, negative = cytotoxicity, actives largely listed as inhibitors; 1,600 tested, 27% active; AID 720535; note: potency is the fitted concentration of half-maximal effect; % is set by controls: 0 for no effect and ±100 for the full control effect; nearly all actives have a fitted effect of over 70% in size
TGFb CCL64 inh: blocks TGF-b signaling in CCL64 reporter cells. shares compounds with TGFb inhibitor. CCL64 CAGA-GFP reporter, TGF-b stimulated, GFP fluorescence, 18 h. Potency, µM (titrated, usually from 46.1 µM), inactives show top-dose activity, negative = inhibition, usual class: inhibitors. 1,600 tested, 41% active. AID 720536; note: potency is the fitted concentration of half-maximal effect; nearly all actives have a fitted effect of over 65% in size
COP TGFb inh: validation of TGF-b inhibitors in HepG2 COP promoter reporter | 1,600 tested, 3% active | AID 720537 | Potency, µM (titrated, usually from 46.1 µM), for inactives: at the highest dose activity, negative = inhibition, hits mostly inhibitors | HepG2 COP-GFP TGF-b reporter, GFP fluorescence, 18 h; cells stimulated by added recombinant TGF-beta | shares compounds with TGFb inhibitor; note: potency is the fitted concentration of half-maximal effect; nearly all actives have a fitted effect of over 70% in size
Numbers without * were called inactive; ? = inconclusive; nt = no result shown; [ ] = dose if it differs, or a comment. Unless noted, calls come from the whole dose curve; as a rule, active = well fitted curve in the direction sought with a large enough effect; inconclusive = small, poorly fitted or top-dose-only effect, or another doubt; inactive = no such curve, though single readings can be large; an effect the other way counts as inactive or inconclusive.

SMILES | DT40 TDP1 no CPT | TDP1 inh | TDP1 cell CPT | HepG2 tox-1 | IL-1B inflam inh | TGFb inhibitor | TGFb confirm | HepG2 tox-2 | TGFb CCL64 inh | COP TGFb inh
CCCNC(=O)c1ccc(N2CCC3(CC2)CC(c2cccc(Br)c2)=NO3)c(NC(=O)c2ccc(Br)cc2)c1 | -16% | -5% | -15% | 5% | -24 | -23% | nt | nt | nt | nt
COC(=O)[C@@]1(Cc2ccccc2)[C@H]2C(=O)N(Cc3ccccc3)C(=O)[C@H]2[C@H]2CN=C(SCC3CC3)N21 | 23µM* | 0%[56.1 µM] | ? | -15% | 41 | 11µM* | ? | ? | ? | 37%
Cn1cnc([N+](=O)[O-])c1Sc1nc(N)nc2c1ncn2C1OC(CO)C(O)C1O (centres undefined) | ? | nt | ? | -46% | -19 | 2µM* | 2.9µM* | 0.92µM* | 3% | 65%
CS(=O)(=O)c1ccc2nc(NC(=O)Nc3cccc(Cl)c3)sc2c1 | 23µM* | 3% | 16µM* | -39% | -81* | 2.2µM* | 16µM* | ? | ? | 21%
CCC(C)NS(=O)(=O)c1ccc(S(=O)(=O)N2CC=C(c3ccc(F)cc3)CC2)cc1 (centres undefined) | 18µM* | 3% | 16µM* | -32% | -26 | 8.9µM* | ? | -16% | ? | 15%
CC1=C(C(=O)N(C(C)C)C(C)C)CC(CC(=O)NCCc2ccccn2)C(=O)N1Cc1ccc(C(C)(C)C)cc1 (centres undefined) | ? | nt | 16µM* | -68% | -23 | 8.9µM* | -21% | -13% | ? | 11%
COc1ccc(C(=O)Nc2cccc(OCc3cc(=O)n4c5c(sc4n3)CCCC5)c2)cc1OC | ? | 6% | -6% | -8% | nt | 2% | nt | nt | nt | nt
C(=C\c1ccccc1)/CN1CCN(C(c2nnnn2C2CCCC2)C2CC2)CC1 (centres undefined) | 13µM* | nt | 18µM* | -27% | 11 | 7.9µM* | ? | -24% | -15% | 12%
Clc1ccc2c(SCC3CO3)c3ccccc3nc2c1 (centres undefined) | 1.2µM* | nt | 0.46µM* | -49% | ? | 7.9µM* | 16µM* | 18µM* | 21µM* | 16µM*
Cc1ccc(SC(C)C(=O)NCc2ccncc2)cc1 (centres undefined) | -6% | 2% | ? | -28% | 1 | ? | ? | 3% | 14% | -8%
CC(=O)Nc1ccc(NS(=O)(=O)c2ccc(-c3cnc(C4CC4)o3)cc2)cc1 | 6% | 1% | -26% | -23% | 3 | -3% | nt | nt | nt | nt
CCC1=C(CC2NCCc3ccccc32)CC2c3cc(OC)c(OC)cc3CCN2C1 (centres undefined) | 1.6µM* | nt | 1.2µM* | -29% | -92* | 2.8µM* | 1.5µM* | ? | 5.2µM* | 22%
Cc1cc(C)c(C(=O)CC(=O)c2cccnc2)c(C)c1 | ? | nt | ? | 4% | 8 | 11% | nt | nt | nt | nt
Cc1c(Cl)c([N+](=O)[O-])nn1Cc1ccc(C(=O)Nc2ccc(Cl)cn2)o1 | ? | 4% | -48% | 0% | -11 | -3% | nt | nt | nt | nt
NC(c1csc(NC(=O)Nc2cccc(Cl)c2)n1)c1ccccc1Cl (centres undefined) | ? | nt | ? | -89% | -107* | 10µM* | 18µM* | ? | ? | 73%
CCOC(=O)c1c(-c2cccs2)csc1N | 3% | 6% | 2% | -17% | -5 | ? | -8% | -2% | 5% | 0%
COc1ccc(CCNC(=O)c2cccc(NS(=O)(=O)c3ccccc3F)c2)cc1OC | -10% | 4% | 2% | 2% | 14 | 0% | nt | nt | nt | nt
C=C(C(=O)c1ccccc1)C(C)CC(=O)c1ccccc1 (centres undefined) | 15µM* | -11% | 23µM* | -3% | -106* | 13µM* | 4.6µM* | 15µM* | 15µM* | -43%
O=C(O)CCCCCCCCCCP(=O)(c1ccccc1)c1ccccc1 | 6% | 7% | 5% | 15% | 31 | -3% | nt | nt | nt | nt
Cc1ccc(NC(=O)Nc2nnc(-c3ccncc3)s2)cc1C | 13µM* | -6% | 21µM* | -44% | -25 | 7.9µM* | 9.2µM* | ? | ? | 27%
O=C(CN1C(=O)c2ccccc2C1=O)N1CCN(C(=O)c2ccco2)CC1 | -4% | -2% | ? | 9% | -6 | 2% | nt | nt | nt | nt
C[C@@H]1CN(Cc2ccc3c(c2)CN(Cc2cccc4c2OCO4)CCO3)C[C@H](C)O1 | -14% | nt | 13%[9.04 µM] | nt | nt | nt | nt | nt | nt | nt
COCCNC(=O)C1(C)CCN(Cc2csc(-c3ccc(Cl)cc3)n2)C1 (centres undefined) | ? | nt | ? | -6% | -15 | -12% | nt | nt | nt | nt
COc1ccccc1-c1c(C)oc2cc(OC(=O)c3ccco3)ccc2c1=O | ? | 4% | ? | 0% | 3 | 0% | nt | nt | nt | nt
CC1=C(C(=O)N(C(C)C)C(C)C)CC(CC(=O)NCc2cccc3ccccc23)C(=O)N1Cc1ccc(C(C)(C)C)cc1 (centres undefined) | ? | nt | ? | -8% | ? | 7.9µM* | 16µM* | ? | ? | 30%
